Experimental data taken from PubChem BioAssay (NCI).
About 83,000 compounds went through this panel and 20% of them were active in at least one assay; those are over-represented in the sample as a whole.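 Compound tested at a single concentration for 48 hours in 96-well plates; a percent growth value below 10 was scored as active.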 A number with no mark means an inactive call. Calls of active or inactive are those of the source.

How the values were obtained:
Assay in all cases: NCI-60 one-dose screen, 48 h (100 = growth as untreated, 0 = no growth, -100 = all killed)
Conditions in all cases: 10 µM unless noted
[1] = tested on: NCI-H23 lung
[2] = tested on: NCI-H226 lung
[3] = tested on: NCI-H322M lung
[4] = tested on: HOP-62 NSCLC
[5] = tested on: NCI-H460 lung
[6] = tested on: HOP-92 NSCLC
[7] = tested on: NCI-H522 lung
[8] = tested on: A549/ATCC NSCLC
[9] = tested on: 786-0 renal
[10] = tested on: COLO 205 colon
[11] = tested on: DU-145 prostate
[12] = tested on: K-562 leukemia
[13] = tested on: MALME-3M melanoma
[14] = tested on: MDA-MB-231 breast
[15] = tested on: RXF 393 renal
[16] = tested on: SF-268 CNS
[17] = tested on: SF-295 CNS
[18] = tested on: SF-539 CNS
[19] = tested on: UACC-257 melanoma
[20] = tested on: M14 melanoma

## CCc1ccc(CNc2ccc(N3CCOCC3)c(C(=O)O)c2)cc1
[1]
  growth: 95.2%
[2]
  growth: 109%
[3]
  growth: 102%
[4]
  growth: 90.2%
[5]
  growth: 130%
[6]
  growth: 105%
[7]
  growth: 83.3%
[8]
  growth: 99%
[9]
  growth: 98.9%
[10]
  growth: 101%
[11]
  growth: 105%
[12]
  growth: 111%
[13]
  growth: 101%
[14]
  growth: 114%
[15]
  growth: 121%
[16]
  growth: 95.6%
[17]
  growth: 103%
[18]
  growth: 100%
[19]
  growth: 106%
[20]
  growth: 99.7%

## COc1cccc(-c2cc(C(=O)Nc3ccc(/C=C/c4ccc(OC5CCN(C)CC5)cc4)cc3)ccc2OC)c1
[1]
  growth: 12.6%
[2]
  growth: 76.2%
[3]
  growth: 5.51% (active)
[4]
  growth: -27.5% (active)
[5]
  growth: -72.3% (active)
[6]
  growth: 11%
[7]
  growth: -46.3% (active)
[8]
  growth: -34% (active)
[9]
  growth: -95.2% (active)
[10]
  growth: 29.1%
[11]
  growth: -64.9% (active)
[12]
  growth: -47.9% (active)
[13]
  growth: 51.3%
[14]
  growth: -60.5% (active)
[15]
  growth: 28.9%
[16]
  growth: -30.8% (active)
[17]
  growth: -63% (active)
[18]
  growth: 8.18% (active)
[19]
  growth: 83.7%
[20]
  growth: -21.8% (active)

## O=S(=O)(NCCNc1nccc(-c2c(-c3cccc(O)c3)nc3occn23)n1)c1ccc(Cl)cc1
[1]
  growth: 103%
[2]
  growth: 109%
[3]
  growth: 112%
[4]
  growth: 120%
[5]
  growth: 102%
[6]
  growth: 115%
[7]
  growth: 98.6%
[8]
  growth: 101%
[9]
  growth: 109%
[10]
  growth: 32.7%
[11]
  growth: 111%
[12]
  growth: 87.8%
[13]
  growth: -4.98% (active)
[14]
  growth: 86.2%
[15]
  growth: 107%
[16]
  growth: 103%
[17]
  growth: 114%
[18]
  growth: 121%
[19]
  growth: 46.9%
[20]
  growth: 35.1%

## C=C1C(=O)O[C@H]2[C@H]1CC/C(COC(=O)NCCc1c[nH]c3ccc(OC)cc13)=C\CC[C@@]1(C)O[C@@H]21
[1]
  growth: 73.9%
[2]
  growth: 51%
[3]
  growth: 87.2%
[4]
  growth: 83.4%
[5]
  growth: 69.4%
[6]
  growth: -8.74% (active)
[7]
  growth: -74.2% (active)
[8]
  growth: 64.2%
[9]
  growth: -35.4% (active)
[10]
  growth: -47.2% (active)
[11]
  growth: 10.6%
[12]
  growth: 3.56% (active)
[13]
  growth: -37.2% (active)
[14]
  growth: 39.1%
[15]
  growth: -81.7% (active)
[16]
  growth: 60.1%
[17]
  growth: 86.2%
[18]
  growth: -24.7% (active)
[19]
  growth: 30.6%
[20]
  growth: 14.1%

## Cc1ccc(NC(=O)Cc2ccc(/C=C/C(=O)c3ncc[nH]3)cc2)cc1
[1]
  growth: 41.6%
[2]
  growth: 89.7%
[3]
  growth: 63.9%
[4]
  growth: 43.4%
[5]
  growth: 7.31% (active)
[6]
  growth: 82%
[7]
  growth: 43.6%
[8]
  growth: 62.1%
[9]
  growth: 29.7%
[10]
  growth: 49.2%
[11]
  growth: 16%
[12]
  growth: 8.84% (active)
[13]
  growth: 96.3%
[14]
  growth: 56.6%
[15]
  growth: 52.7%
[16]
  growth: 24.7%
[17]
  growth: 24%
[18]
  growth: -14.8% (active)
[19]
  growth: 83.4%
[20]
  growth: 82.5%

## CC(=O)O[C@H]1Cc2c([nH]c3ccccc23)[C@@H](c2ccc(Cl)cc2)N1C(=O)CCNC(C)(C)C
[1]
  growth: 84.5%
[2]
  growth: 69%
[3]
  growth: 65.9%
[4]
  growth: 69.1%
[5]
  growth: 37.5%
[6]
  growth: 14.1%
[7]
  growth: 63.9%
[8]
  growth: 76.3%
[9]
  growth: 53.1%
[10]
  growth: 53.7%
[11]
  growth: 65.2%
[12]
  growth: 8.71% (active)
[13]
  growth: -37.8% (active)
[14]
  growth: -26% (active)
[15]
  growth: 39.6%
[16]
  growth: 61.3%
[17]
  growth: 68.3%
[18]
  growth: 40.1%
[19]
  growth: 65.1%
[20]
  growth: -0.737% (active)

## Cc1cc2nc3c4ccc(Br)cc4n(CCN(C)C)c3nc2cc1C
[1]
  growth: 14.8%
[2]
  growth: 1.57% (active)
[3]
  growth: 18.9%
[4]
  growth: 16%
[5]
  growth: 2.47% (active)
[6]
  growth: 34.8%
[7]
  growth: -1.24% (active)
[8]
  growth: 5.41% (active)
[9]
  growth: 23.2%
[10]
  growth: -8% (active)
[11]
  growth: 3.18% (active)
[12]
  growth: 4.08% (active)
[13]
  growth: 0.769% (active)
[14]
  growth: 15.2%
[15]
  growth: 16.4%
[16]
  growth: 31%
[17]
  growth: 14.8%
[18]
  growth: 17.2%
[19]
  growth: 18%
[20]
  growth: 14.8%

## C=C1C(=O)O[C@H]2[C@H]1CC/C(COC(=O)NCc1c[nH]c3ccc(F)cc13)=C\CC[C@@]1(C)O[C@@H]21
[1]
  growth: 48.4%
[2]
  growth: 4.11% (active)
[3]
  growth: 80.9%
[4]
  growth: 62.4%
[5]
  growth: 27.9%
[6]
  growth: -18.1% (active)
[7]
  growth: -75.2% (active)
[8]
  growth: 54.6%
[9]
  growth: -51.5% (active)
[10]
  growth: -59.1% (active)
[11]
  growth: -62.9% (active)
[12]
  growth: 1.89% (active)
[13]
  growth: -68.8% (active)
[14]
  growth: -57.5% (active)
[15]
  growth: -88.5% (active)
[16]
  growth: 36%
[17]
  growth: 61.2%
[18]
  growth: -52.6% (active)
[19]
  growth: 14.3%
[20]
  growth: -50.8% (active)

## CC(=O)CCC(=O)OCc1cc(=O)c(O)co1
[1]
  growth: 92.8%
[2]
  growth: 109%
[3]
  growth: 98.2%
[4]
  growth: 105%
[5]
  growth: 112%
[6]
  growth: 105%
[7]
  growth: 96%
[8]
  growth: 101%
[9]
  growth: 99.8%
[10]
  growth: 125%
[11]
  growth: 102%
[12]
  growth: 102%
[13]
  growth: 95.5%
[14]
  growth: 110%
[15]
  growth: 113%
[16]
  growth: 97.7%
[17]
  growth: 103%
[18]
  growth: 110%
[19]
  growth: 99.7%
[20]
  growth: 99.4%

## CCc1c(Cl)nc(N)nc1Nc1ccc(C)c(C)c1
[1]
  growth: 96.9%
[2]
  growth: 83.5%
[3]
  growth: 110%
[4]
  growth: 92.7%
[5]
  growth: 80.7%
[6]
  growth: 112%
[7]
  growth: 81.9%
[8]
  growth: 99.3%
[9]
  growth: 101%
[10]
  growth: 106%
[11]
  growth: 99.5%
[12]
  growth: 96.5%
[13]
  growth: 100%
[14]
  growth: 97.3%
[15]
  growth: 93.9%
[16]
  growth: 97.9%
[17]
  growth: 93.2%
[18]
  growth: 100%
[19]
  growth: 105%
[20]
  growth: 104%

## CCN(CC)c1ccc(C(=O)c2ccccc2)cc1
[1]
  growth: 96.4%
[2]
  growth: 87.9%
[3]
  growth: 97.9%
[4]
  growth: 91.2%
[5]
  growth: 104%
[6]
  growth: 89.6%
[7]
  growth: 87.2%
[8]
  growth: 89.4%
[9]
  growth: 103%
[10]
  growth: 111%
[11]
  growth: 102%
[12]
  growth: 95.2%
[13]
  growth: 95.3%
[14]
  growth: 100%
[15]
  growth: 111%
[16]
  growth: 96.9%
[17]
  growth: 101%
[18]
  growth: 97.7%
[19]
  growth: 96.1%
[20]
  growth: 102%

## Cc1ccccc1NS(=O)(=O)c1cccc(C(=O)Nc2ccc(Br)cc2)c1
[1]
  growth: 18.5% [25 µM]
[2]
  growth: 29.1% [25 µM]
[3]
  growth: 64.2% [25 µM]
[4]
  growth: 80.7% [25 µM]
[5]
  growth: 35.8% [25 µM]
[6]
  growth: 21.1% [25 µM]
[7]
  growth: 39.6% [25 µM]
[8]
  growth: 38.1% [25 µM]
[9]
  growth: 53.6% [25 µM]
[10]
  growth: 52.4% [25 µM]
[11]
  growth: 57.8% [25 µM]
[12]
  growth: 23.1% [25 µM]
[13]
  growth: 18% [25 µM]
[14]
  growth: 56% [25 µM]
[15]
  growth: 60.7% [25 µM]
[16]
  growth: 36.5% [25 µM]
[17]
  growth: 19.7% [25 µM]
[18]
  growth: 57.3% [25 µM]
[19]
  growth: 27.4% [25 µM]
[20]
  growth: 35.5% [25 µM]

## COc1cc2nc(-c3ccc(C(F)(F)F)cc3)cc(OCCN3CCCCC3)c2cc1OC
[1]
  growth: 84.7%
[2]
  growth: 73.2%
[3]
  growth: 73.1%
[4]
  growth: 69.7%
[5]
  growth: 46.3%
[6]
  growth: 68.2%
[7]
  growth: 91.2%
[8]
  growth: 81%
[9]
  growth: 78.7%
[10]
  growth: 27.4%
[11]
  growth: 70.9%
[12]
  growth: 53.4%
[13]
  growth: 74.4%
[14]
  growth: 54.1%
[15]
  growth: 62.4%
[16]
  growth: 75.8%
[17]
  growth: 77.5%
[18]
  growth: 74.4%
[19]
  growth: 36.6%
[20]
  growth: -11.8% (active)

## COc1cccc(-c2ccc3c(c2)NC(=O)/C3=C\c2ccc[nH]2)c1
[1]
  growth: 31.4%
[2]
  growth: 50.5%
[3]
  growth: 45.2%
[4]
  growth: 62.7%
[5]
  growth: 11.5%
[6]
  growth: 93.5%
[7]
  growth: 10.4%
[8]
  growth: 57.1%
[9]
  growth: 48.1%
[10]
  growth: 30%
[11]
  growth: 65.7%
[12]
  growth: 12.4%
[13]
  growth: 51.9%
[14]
  growth: 53.4%
[15]
  growth: 32.2%
[16]
  growth: 80.8%
[17]
  growth: 61.8%
[18]
  growth: 45.4%
[19]
  growth: 77%
[20]
  growth: 39.2%
